Most compounds without a hit are left out; they make up all but 19% or so of the library.
HT1080 IDH1KD tx: qHTS for induction of synthetic lethality in tumor cells producing 2HG: qHTS for the HT-1080-IDH1KD cell line | AID 686971, 2013 | HT-1080 IDH1 knockdown viability, ATP luminescence, 48 h | actives 2% (n = 360,000) | Potency, µM (titrated, usually from 46.1 µM), hits mostly cytotoxic
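After a 2 h attachment period, IDH1KD HT-1080 cells took pin-transferred compound for 48 h at 37 °C; ATP-based luminescence after 10 min room-temperature reagent incubation reported viability.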
IL-1B inflam inh: qHTS for Inhibitors of Inflammasome Signaling: IL-1-beta AlphaLISA Primary Screen; THP-1 LPS/ATP IL-1B secretion, AlphaLISA, 16 h; hits give low values; activity change, % at 57.5 µM; actives 4.7% (n = 360,000); AID 743279, 2014; in the data active means activity change below about -50%; inconclusive means mostly about -30% to -49%
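Secreted IL-1B measured by AlphaLISA bead assay after 16 h compound exposure of THP-1 cells; compounds (final up to 57.5 uM) added 1 h before LPS (250 ng/mL) and ATP (1.25 mM) stimulation; lower signal means less secretion.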
HT1080-NT tox: qHTS for induction of synthetic lethality in tumor cells producing 2HG: qHTS for the HT-1080-NT fibrosarcoma cell line. HT-1080-NT fibrosarcoma viability, CellTiter-Glo ATP luminescence, 48 h. actives 1.6% (n = 360,000). Potency, µM (highest dose often 46.1 µM), most hits filed as cytotoxic. AID 686970, 2013;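 further: NT is the 2HG producing partner of a matched IDH1 knockdown line; nearly all actives have a fitted effect of over 55% in size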
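Read-out is CellTiter-Glo luminescence after 10 minutes at room temperature, following 48 hours' compound treatment of HT-1080-NT cells (750 cells/well, RPMI, 5% FBS, 37 degrees C).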
DT40 TDP1 CPT: qHTS for Inhibitors of human tyrosyl-DNA phosphodiesterase 1 (TDP1): qHTS in cells in presence of CPT; chicken DT40 Tdp1-/-;hTDP1 cells + 20 nM CPT, ATP luminescence, 48 h; Potency, µM (series often up to 46.2 µM), hits mostly inhibitors; actives 12% (n = 420,000); AID 686979, 2013; further: nearly all actives have a fitted effect of over 55% in size
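Chicken DT40 Tdp1-/- cells complemented with human TDP1, 400 cells/well, exposed to compounds plus 20 nM camptothecin for at least 48 h at 37 C; viability read as ATP content by CellTiter-Glo luminescence.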
TDP1 cell noCPT: qHTS for Inhibitors of human tyrosyl-DNA phosphodiesterase 1 (TDP1): qHTS in cells in absence of CPT; actives 15% (n = 420,000); AID 686978, 2013; DT40 Tdp1-/- hTDP1 cells, no CPT, ATP luminescence, 48 h; Potency, µM (top dose mostly 46.2 µM), hits mostly inhibitors; further: nearly all actives have a fitted effect of over 55% in size
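No-CPT arm: Tdp1-/-;hTDP1 DT40 cells (400/well) plus compounds, incubated ≥48 hr at 37 °C. Readout CellTiter-Glo luminescence.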
Numbers stand for hits; n = inactive; u = inconclusive; x = not tested or not shown; ! = not active in a repeat; [ ] = remark or other dose. Unless noted, the call rests on the fitted dose curve; in most records, active means well fitted curve in the direction sought with a large enough effect; inconclusive means small, poorly fitted or top-dose-only effect, or another doubt; inactive means no such curve, though single readings can be large; an effect the other way counts as inactive or inconclusive.

SMILES | HT1080 IDH1KD tx | IL-1B inflam inh | HT1080-NT tox | DT40 TDP1 CPT | TDP1 cell noCPT
Cc1cc(C)c(NC(=O)Nc2ccc3c(c2)OCO3)c(C)c1 | n | n | n | 12µM | u
CCc1nnc(SC(CC)C(=O)Nc2cc(C)ccc2C)c2cc3occc3n12 (stereo unspecified) | x | x | x | 18.4µM | 14.6µM
Cc1ccc(-c2nc(-c3cc4cccc(OCc5ccc(F)cc5)c4oc3=O)no2)cc1 | x | x | x | u | 18µM
COc1ccccc1NC(=O)Cn1c(=O)n(CCc2ccccc2)c(=O)c2sc3ccccc3c21 | x | x | x | n | u
CC1=C(C(=O)N2CCOCC2)CC(CC(=O)NCC2CCCCC2)C(=O)N1Cc1ccc(C(C)(C)C)cc1 (stereo unspecified) | u | -53 | u | 18µM | u
CNS(=O)(=O)c1ccc2ccccc2c1 | n | n | n | n | n
CCN1CCN(c2ccc(S(=O)(=O)N3CCOCC3)cc2NC(=O)/C=C/c2ccc([N+](=O)[O-])cc2)CC1 | n | -106 | n | u | 2.9µM
COc1ccc(NC(=O)C2(C)Cc3c(-c4ccc(NC(C)=O)cc4)ccnc3O2)cc1 (stereo unspecified) | n | u | n | u | u
CCOC(=O)C(NC(=O)CC)C(O)c1cccc([N+](=O)[O-])c1 (stereo unspecified) | n | n | n | n | n
Cc1oc2ccc(O)c(CN3CCOCC3)c2c1C(=O)Nc1ccc(C(C)C)cc1 | x | x | x | 16µM | 16µM
O=C(COc1ccccc1)NCC(=O)N/N=C/c1cccs1 | n | n | n | n | n
CC(=O)/C(=N/Nc1ccccc1)Sc1nnc(C(O)c2ccccc2)n1-c1ccccc1 (stereo unspecified) | n | n | n | u | u
O=C(N/N=C(\c1ccccc1)c1ccccn1)c1cccc([N+](=O)[O-])c1 | u | n | u | 1.2µM | 1µM
COc1ccccc1NC(=O)CSCc1cc(=O)c2cccc(Cl)c2[nH]1 | x | x | x | n | n
CCC(C)c1ccc(NC(=S)N2CCN(S(C)(=O)=O)CC2)cc1 (stereo unspecified) | n | n | n | n | n
O=C(CN(Cc1ccc(F)cc1)C(=O)CNS(=O)(=O)c1ccc(Cl)cc1)NCC1CCCO1 (stereo unspecified) | n | n | n | n | n
c1ccc(OCCN2CCN(Cc3nc(-c4ccc5c(c4)OCO5)no3)CC2)cc1 | n | n | n | n | n
Clc1ccc(CNc2ccc3nnc(-c4ccccc4)n3n2)cc1 | n | n | n | 2.06µM | 4.11µM
O=C(CN1CCN(C(=O)c2ccccc2)CC1)Nc1cccc(S(=O)(=O)N2CCCC2)c1 | n | n | n | u | u
Cc1nnc(NCc2ccc(Cl)cc2)c2c1nnn2Cc1ccc(F)cc1 | x | x | x | n | n
CCOCCn1ccc2c(OCC(=O)Nc3cc(OC)ccc3OC)cccc2c1=O | n | n | n | u | 9.2µM
O=C(CCC(=O)Nc1cc(C(F)(F)F)ccc1Cl)N/N=C\c1cc([N+](=O)[O-])ccc1O | n | n | u | 10µM | 8.2µM
COc1ccc(NC(=O)C2(c3ccccc3)CCCC2)cc1 | n | n | n | n | u
O=c1[nH]c2ccccc2nc1NCc1ccccc1 | n | n | n | n | n
CCOC(=O)C1CCN(S(=O)(=O)c2cc3c(cc2C)NC(=O)CO3)CC1 | n | n | n | n | n
SMILES | HT1080 IDH1KD tx | IL-1B inflam inh | HT1080-NT tox | DT40 TDP1 CPT | TDP1 cell noCPT
CCNC(=O)c1ccccc1SCC(=O)Nc1ccc(F)cc1 | n | n | n | 16µM | u
C[C@@H]1CN([C@H](C)CO)C(=O)c2cc(C#CC(C)(C)O)cnc2O[C@@H]1CN(C)C(=O)C1CC1 | n | n | n | n | n
COc1cccc(CNC(=O)Nc2ccc3c(c2)N(C)C(=O)c2ccccc2S3)c1 | x | x | x | 23µM | u
CSc1ccc(S(=O)(=O)NCC(=O)OCC(=O)N2CC(C)CC(C)C2)cc1[N+](=O)[O-] (stereo unspecified) | n | n | n | n | n
CC(=O)NC(C)(c1ccccc1)c1nc(-c2ccc(S(C)(=O)=O)cc2)cs1 (stereo unspecified) | n | n | n | u | n
CCN1CCN(c2ccc(S(=O)(=O)N3CCCCC3)cc2NC(=O)CC(C)c2ccccc2)CC1 (stereo unspecified) | n | u | n | u | u
Cc1ccc(N(CC(=O)N2CCN(C3CCCCC3)CC2)S(=O)(=O)c2cccnc2)cc1 | n | n | n | n | n
O=C(O)CCn1cc(/C=C/C(=O)c2ccc(Cl)cc2)c(-c2ccc(Br)cc2)n1 | u | -93 | n | 16µM | 23µM
O=C(NNC(=O)C1CC1c1ccccc1)Nc1cccc(Cl)c1 (stereo unspecified) | u | n | u | n | n
O=C(N/N=C/c1cc(Cl)cc(Cl)c1O)c1ccncc1 | 3.7µM | n | u | 6.5µM | 15µM
CC(C)(C)OC(=O)N1CCC(c2c(C(=O)NCCN3CCCC3)cnn2-c2ccc(Cl)cc2)CC1 | x | x | x | u | 23µM
COc1ccc(C(=O)COC(=O)Cn2cnc3ccccc3c2=O)c(OC)c1 | n | n | n | n | u
CCOc1ccc(-c2noc(CSc3nnc(-c4ccccc4)n3-c3ccccc3)n2)cc1 | x | x | x | 21µM | 12µM
CCOCCCNC(=O)COc1ccc(OC)cc1 | n | n | n | n | n
O=c1c2ccccc2nnn1CSc1ncnc2ccccc12 | n | -81 | n | u | u
CCCCNc1nc2sc3c(c2c(=O)n1-c1cccc(Cl)c1)CCN(C)C3 | n | n | n | 21µM | 16µM
O=C(Nc1ccc([N+](=O)[O-])cc1)Nc1ccc2c(c1)OCCO2 | n | -68 | n | u | 15µM
Cc1ccc(CNC(=O)C2CC(c3ccc(C(F)(F)F)cc3)=NO2)o1 (stereo unspecified) | n | n | n | 12µM | 7.3µM
CN(C)/C=N/c1ncc(C(=O)c2ccc(-c3ccccc3)cc2)s1 | n | -52 | n | n | u
CCOc1ccc(NC(=NCc2ccc3c(c2)OCO3)SC2CC(=O)N(c3ccc(C(=O)O)cc3)C2=O)cc1 (stereo unspecified) | n | n | n | n | u
CN(C)c1ccc(S(=O)(=O)N2CCCCC2)cc1NC(=O)CCNC(=O)c1ccccc1Cl | n | n | n | n | n
O=C1CC(N2CCN(S(=O)(=O)c3ccc([N+](=O)[O-])cc3)CC2)C(=O)N1c1ccccc1F (stereo unspecified) | n | n | n | n | n
CCOC(=O)c1sc(NC(=O)c2cccs2)cc1C | u | u | n | u | u
COc1ccc(NC(=O)c2sc(=O)n(Cc3ccc(F)c(Cl)c3)c2C)cc1OC | u | n | n | 23µM | 10µM

Screening data deposited in PubChem by National Center for Advancing Translational Sciences (NCATS).
